Compound activity deposited in PubChem by National Center for Advancing Translational Sciences (NCATS).
Sampled rows, rich in hits. Any-hit rate of the full collection: about 18%.
DT40 TDP1 no CPT: qHTS for Inhibitors of human tyrosyl-DNA phosphodiesterase 1 (TDP1): qHTS in cells in absence of CPT; DT40 Tdp1-/- hTDP1 cells, no CPT, ATP luminescence, 48 h; Potency, µM (top dose mostly 46.2 µM), actives largely listed as inhibitors; 420,000 tested, 15% active; further: nearly all actives have a fitted effect of over 55% in size
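Readout: luminescence from CellTiter-Glo after 30 min in the dark at RT. Cells: DT40 Tdp1-/- with stable hTDP1, 400/well. Exposure: compounds alone, ≥48 hr, 37 °C.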
GCN5L2 inh: inhibitors of human GCN5L2 histone acetyltransferase; AID 504327; Q92830; Potency, µM (top dose mostly 58.9 µM), actives largely listed as inhibitors; 390,000 tested, 0.21% active; GCN5L2 HAT assay, ThioGlo1 CoA-SH fluorescence
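qHTS, 1536-well. 20nM enzyme, pH 7.5 HEPES/EDTA/Tween-20 buffer; 15 min compound preinc., RT. Start: 75uM H3(1-25), 70uM AcCoA, 50uM ThioGlo1. Read Ex340/Em540 at t=0 (autofluorescence flag) and t=20 min.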
TDP1 inh: TDP1 (human) enzyme inhibition; 350,000 tested, 0.28% active; recombinant TDP1, AlphaScreen DNA substrate cleavage; Q9NUW8; Potency, µM (top dose mostly 130 µM), most hits filed as inhibitors; further: nearly all actives have a fitted effect of over 40% in size
Target sequence (Q9NUW8 whole entry, looked up): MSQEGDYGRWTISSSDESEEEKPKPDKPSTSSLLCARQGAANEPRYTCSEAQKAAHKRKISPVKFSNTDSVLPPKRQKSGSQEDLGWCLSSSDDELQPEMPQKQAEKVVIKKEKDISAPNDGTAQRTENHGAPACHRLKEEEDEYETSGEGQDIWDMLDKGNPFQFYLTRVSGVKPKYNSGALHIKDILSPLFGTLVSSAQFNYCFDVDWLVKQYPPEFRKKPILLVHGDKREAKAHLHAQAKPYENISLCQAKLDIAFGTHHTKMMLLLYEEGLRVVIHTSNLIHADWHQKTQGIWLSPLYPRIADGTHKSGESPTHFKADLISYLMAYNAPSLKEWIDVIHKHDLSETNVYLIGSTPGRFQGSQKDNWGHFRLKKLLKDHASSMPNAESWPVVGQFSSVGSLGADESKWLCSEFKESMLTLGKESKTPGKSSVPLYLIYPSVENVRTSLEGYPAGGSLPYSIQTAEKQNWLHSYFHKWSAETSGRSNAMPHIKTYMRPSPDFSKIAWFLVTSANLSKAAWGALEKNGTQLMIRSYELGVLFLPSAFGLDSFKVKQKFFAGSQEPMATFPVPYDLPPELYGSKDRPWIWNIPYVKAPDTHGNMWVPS
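Recombinant human Tdp1 (E. coli-expressed, 1 nM final) preincubated with compounds 15 min at room temperature, then 5'-biotin/3'-phosphotyrosine-FITC DNA substrate (15 nM final) added for 5 min. AlphaScreen beads (10 ug/ml final) added 10 min; cleavage lowers signal.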
PLK1 PBD inh: PLK1 (human) polo-box domain binding inhibition; AID 720504; Potency, µM, usual class: inhibitors; 360,000 tested, 2.8% active; Plk1 PBD binding of FITC phosphopeptide, fluorescence polarization; further: series mostly up to about 57 µM; nearly all actives have a fitted effect of over 65% in size
DT40 TDP1 CPT: DT40-hTDP1 cell growth loss with CPT; chicken DT40 Tdp1-/-;hTDP1 cells + 20 nM CPT, ATP luminescence, 48 h; Potency, µM (top dose mostly 46.2 µM), most hits filed as inhibitors; 420,000 tested, 12% active; further: nearly all actives have a fitted effect of over 55% in size
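Chicken DT40 Tdp1-/- cells stably complemented with human TDP1 were seeded at 400 cells/well in medium containing 20 nM camptothecin, exposed to pin-transferred compounds, and grown at 37 °C for at least 48 hr. Viability was read as ATP luminescence.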
VDR inh: blocks the human vitamin D receptor; P11473; VDR-SRC2-3 peptide fluorescence polarization, 2 h; Potency, µM, actives largely listed as inhibitors; 400,000 tested, 0.93% active
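FP read-out; VDR + SRC2-3 coactivator peptide; 23 nl compound by pintool; 2 h RT incubation; reagents held at 4 deg C, protected from light.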
Hits are given with their value; . = inactive; ? = inconclusive; / = not tested or not shown; [ ] = another dose, or the depositor's remark. The call rests on the fitted dose curve; in most records, active means well fitted curve in the direction sought with a large enough effect; inconclusive means small, poorly fitted or top-dose-only effect, or another doubt; inactive means no such curve, though single readings can be large; an effect the other way counts as inactive or inconclusive.

SMILES | DT40 TDP1 no CPT | GCN5L2 inh | TDP1 inh | PLK1 PBD inh | DT40 TDP1 CPT | VDR inh
COc1cc(/C=C/c2ccc3cccc(O)c3n2)c(Br)cc1O | / | . | / | / | / | /
CCOc1ccc(S(=O)(=O)Nc2cccc(C)c2)c2cccnc12 | 18µM | . | . | . | 12µM | .
Cc1cc(N(C)Cc2ccccc2)nc2cc(O)ccc12 | ? | . | / | . | . | .
COc1cccc(C(=O)COC(=O)CCC(=O)c2ccccc2)c1 | . | . | . | . | . | .
CCc1ccc(CNC(=O)c2ccc(OC3CCN(C(C)=O)CC3)c(OC)c2)nc1 | . | ? | . | . | . | .
CC(C(O)c1cc(=O)c(OCc2ccccc2)co1)[N+](=O)[O-] (stereo unspecified) | ? | / | / | . | ? | .
COc1ccccc1N1CCN(C(=O)C(C)N(c2ccc(C)c(C)c2)S(C)(=O)=O)CC1 (stereo unspecified) | ? | . | . | . | 15µM | .
N[C@]1(C(=O)O)CCc2cc(C(=O)O)ccc21 | . | / | . | / | . | /
Cc1csc2c(N3CCN(S(=O)(=O)c4ccc(Cl)cc4)CC3)ncnc12 | 23µM | . | . | . | . | .
CCCCNC(=O)C1C(c2ccccc2)=Nc2ccccc2N1C(=O)c1ccc(C(F)(F)F)cc1 (stereo unspecified) | 15µM | / | / | . | ? | /
CS(=O)(=O)Nc1cccc(C2=NN(C(=O)c3ccco3)C(c3ccco3)C2)c1 (stereo unspecified) | ? | . | . | . | 16µM | .
Cc1occc1C(=O)NN1C(=O)C2C3CCC(O3)C2C1=O (stereo unspecified) | . | . | . | . | . | .
CCOc1ccc(C(=O)C(C)OC(=O)c2nc(Cl)ccc2Cl)cc1 (stereo unspecified) | . | . | . | . | ? | .
Cc1ccc(C)c(OCCn2cc(C(=O)O)c3ccccc32)c1 | . | . | . | . | . | .
COCCN(Cc1ccc(OC)cc1)c1c(C)nc2ccc(C(=O)NCCc3c[nH]c4ccccc34)cn12 | ? | / | / | . | ? | /
Cc1nccc2oc(=O)c(NC(=O)c3ccc(Cl)cc3)cc12 | . | . | . | . | . | .
NC(=O)c1c(N)[nH]c(C(=O)c2ccccc2)c1-c1ccncc1 | . | / | / | . | . | /
Cc1ccc(NC(=O)N(Cc2c[nH]c3ccccc23)C2CCCCCC2)cc1C | 8.2µM | . | . | / | 7.31µM | .
O=c1c(-c2ccc(Br)cc2)[n+]([O-])c2ccccc2n1OCc1ccccn1 | ? | . | . | 24µM | ? | .
COc1cc(OC)c2c(C)cc(=O)oc2c1C(CCN1CCOCC1)c1ccc2c(c1)OCO2 (stereo unspecified) | 20.6µM | . | . | . | 18.4µM | .
Cc1cccc(OCC(=O)Nc2ccc3c(c2)nc(CCN2CCN(c4ccccn4)CC2)n3C)c1 | 18.4µM | . | . | . | 23.1µM | .
O=C(Nc1ccccc1)C(Cc1ccccc1)N1Cc2ccccc2C1=O (stereo unspecified) | . | . | . | / | . | .
CC(C)CNc1ncnc2c1ncn2[C@H]1CN(Cc2ccc(-c3ccccc3)cc2)C[C@@H](CO)O1 | 4.11µM | / | / | . | 5.17µM | /
CCCCCCCCNS(=O)(=O)CCNCCCC | 16µM | / | / | . | ? | .
Cc1sc2ncnc(Nc3ccccc3)c2c1C | ? | . | . | 26.7µM | ? | .
Cc1nc(N(C)Cc2ccccc2)c2nnn(Cc3ccccc3)c2n1 | 18µM | . | . | . | 23µM | .
O=C(Nc1cnn(C23CC4CC(CC(C4)C2)C3)c1)c1cnn2c(C(F)(F)F)cc(-c3ccco3)nc12 | 15.8µM | . | . | . | 18.4µM | .
Cc1ccccc1CNC(=O)c1csc([C@H]2C[C@H](O)[C@@H](CO)O2)n1 | . | / | / | . | . | /
CC(C)(C)C(=O)c1c(N)[nH]c(C(=O)c2ccccc2)c1-c1ccccc1Br | 16µM | / | / | . | 26µM | /
